From PubChem BioAssay AID1672 (Johns Hopkins Ion Channel Center, 2009)
The campaign covered roughly 310,000 compounds. About 2,600 (0.84%) were called active. The list comes from a sample in which actives are over-represented; it also holds similar structures and randomly drawn compounds. Values without a mark were called inactive.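 How the source made its calls: active means fluorescence ratio B-score at or below minus 3 SD of library scores, with starting-brightness B-score within 2 SD (cut at about -4.2 in these data); inactive means the rest.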

Each compound was assayed against Inward rectifier potassium channel 2 (Mus musculus) (UniProt P35561) (assay: inhibitors of mouse Kir2.1 inward-rectifier potassium channel (AID 1672;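 further: channel flux triggered by added potassium and thallium sulfate stimulus; B-score of peak minus minimum fluorescence over baseline after thallium stimulus; more negative B-score means stronger Kir2.1 block with less thallium influx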)). Details: HEK293-Kir2.1, FluxOR thallium flux fluorescence; at 10 µM; stronger effect = lower value.
Chain of Inward rectifier potassium channel 2 (Mus musculus) (P35561 whole entry, looked up): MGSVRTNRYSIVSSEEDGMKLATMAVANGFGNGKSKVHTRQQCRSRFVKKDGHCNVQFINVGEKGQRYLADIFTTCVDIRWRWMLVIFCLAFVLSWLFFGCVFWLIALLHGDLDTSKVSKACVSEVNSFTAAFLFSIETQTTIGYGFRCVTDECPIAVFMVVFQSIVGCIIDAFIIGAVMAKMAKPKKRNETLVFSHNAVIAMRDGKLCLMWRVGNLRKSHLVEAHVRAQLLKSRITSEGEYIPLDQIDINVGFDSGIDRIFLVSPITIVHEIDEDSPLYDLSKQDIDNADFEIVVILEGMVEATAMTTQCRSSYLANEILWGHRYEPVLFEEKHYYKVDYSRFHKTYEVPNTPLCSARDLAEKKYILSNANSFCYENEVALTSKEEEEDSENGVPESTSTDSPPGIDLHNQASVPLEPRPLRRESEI
`O=C(CNC(=O)C12CC3CC(CC(C3)C1)C2)OCC(=O)N1CCCCC1` showed a B-score of 1.97.
For `Cc1ccc2nc(C)c3c(c2c1)N(c1ccccc1)CC3`, the B-score was -13.2 (active).
Compound `COc1ccccc1NC(=O)Nc1nc(CC(=O)Nc2ccccc2F)cs1` has a B-score of -0.89.
Compound `CC1CC(=O)Nc2ccccc2N1S(=O)(=O)c1cccs1` (stereo unspecified) has a B-score of -0.1.
In the case of `COc1ccccc1CCNC(=O)C(=O)NCCC1CCCCN1S(=O)(=O)c1cccs1` (stereo unspecified), the B-score is reported as -1.17.
`Cc1nnc(SCC(=O)N2CCN(c3ccccc3)CC2)n1-c1ccccc1` gave a B-score of 0.71.
With `OC(COc1ccc(Br)cc1)CN1CCCC1` (stereo unspecified) the B-score was -0.51.
`OCCNCCOc1ccc(Cl)c(Cl)c1` was tested, and the B-score was 0.04.
`COc1ccc(-c2c(C#Cc3ccccc3)c3ccccc3n2C)cc1` showed a B-score of 0.01.
For `COc1ccc(NC(=O)c2cc(-c3ccc(C)cc3)on2)cc1`, the B-score was 0.92.
For `N=c1n(CCc2ccccc2)c2ccccc2n1Cc1ccccc1F`, the B-score was -8.75 (active).
For `Cc1ccc(OCC(=O)OC(C)CN(C)Cc2ccccc2)cc1` (stereo unspecified), the B-score was 0.74.
With `COc1cccc(CC2(CO)CCCN(Cc3ccc(OC(F)F)cc3)C2)c1` (stereo unspecified) the B-score was -1.05.
Compound `CCOc1ccccc1OCCCNCc1ccccc1` has a B-score of -3.69.
Work on `COc1ccc(Cl)cc1NC(=O)CN(C)C(=O)c1cc(-c2cccs2)nn1-c1ccccc1` yielded a B-score of -0.85.
`O=C(CSc1ccccc1)Nc1cc(Cl)ccc1Oc1ccccc1` was tested, and the B-score was -1.22.
`COc1ccc2c(c1)C(=O)Nc1cc(Cl)ccc1N2` was tested, and the B-score was 0.62.
In the case of `COc1ccccc1OCCNCC(O)COc1cccc2[nH]c3ccccc3c12` (stereo unspecified), the B-score is reported as -4.77 (active).
In the case of `CCOc1cc(C(=O)Nc2ccc(S(=O)(=O)Nc3cnc4ccccc4n3)cc2)cc(OCC)c1OCC`, the B-score is reported as 1.91.
With `C=CCOc1ccc(/C=C/C(=O)OC(C)C(=O)Nc2ccc(NC(C)=O)cc2)cc1` (stereo unspecified) the B-score was 1.98.
For `Cc1nnnn1/C(=C\c1ccccc1)C(=O)OCC(=O)N1CC2(C)CC1CC(C)(C)C2` (stereo unspecified), the B-score was -4.63 (active).
In the case of `O=C(CCCN=C1NS(=O)(=O)c2ccccc21)OCC(=O)c1ccc(F)c(F)c1`, the B-score is reported as 0.45.
Work on `COc1ccc(CN2CCN(Cc3ccc(OC)c(OC)c3OC)CC2)cc1` yielded a B-score of 0.47.
`Cc1onc(-c2ccccc2Cl)c1C(=O)OCc1nnc(-c2ccccc2)o1` was tested, and the B-score was 0.59.
Compound `CC(C)COc1ccc(C(=O)OCC(=O)NCCC2=CCCCC2)cc1` has a B-score of -0.32.
With `OCCNc1nc2ccccc2n1-c1ncnc2sc3c(c12)CCC3` the B-score was -8.97 (active).
`O=C(Nc1ccccc1N1CCCC1)c1ccc(F)c(S(=O)(=O)N2CCOCC2)c1` gave a B-score of -1.53.
`COc1cc(CNCc2ccc(OC)c3ccccc23)cc(OC)c1OC` was tested, and the B-score was -6.99 (active).
In the case of `CC1COc2ccccc2N1S(=O)(=O)c1ccccc1` (stereo unspecified), the B-score is reported as -8.7 (active).
With `COc1ccc(F)c(-c2nc(CN3CCC(c4ccccc4)CC3)c(C)o2)c1` the B-score was -6.63 (active).
Work on `O=C(Nc1cccnc1)c1cc(Cl)ccc1Cl` yielded a B-score of 0.72.
For `O=C(CSc1nnc(-c2ccco2)n1Cc1ccccc1)NC(=O)NCc1ccco1`, the B-score was -1.04.
In the case of `CC(C)CN(C(=O)c1ccc2c(c1)OCO2)C1CCS(=O)(=O)C1` (stereo unspecified), the B-score is reported as -2.25.
`O=C1CC2(CCN(C(=O)COc3ccc(F)cc3)CC2)Oc2ccccc21` was tested, and the B-score was -0.48.
`Cc1ccc(NC(=O)C2CC(=O)N(c3ccc4c(c3)OCCO4)C2)cc1S(=O)(=O)N1CCCCCC1` (stereo unspecified) showed a B-score of -0.57.
`CCCC(C(=O)OCCN(CC)CC)(c1ccccc1)c1ccccc1` was tested, and the B-score was -5.06 (active).
`COc1cccc(CC2(CO)CCCN(Cc3nc(-c4cccs4)oc3C)C2)c1` (stereo unspecified) showed a B-score of -0.22.
Work on `CCCCn1c(N)c(N(CC(C)C)C(=O)c2ccc(-n3c(C)ccc3C)cc2)c(=O)[nH]c1=O` yielded a B-score of -1.14.
For `CCCNC(=O)c1onc(CSc2ccc(F)cc2)c1C(=O)NC(C)C`, the B-score was -1.25.
With `COc1ccc(NS(=O)(=O)c2ccc(C)c(C(=O)N(C)Cc3ccc(OC)cc3OC)c2)cc1` the B-score was 0.75.
In the case of `O=C(NC1CCN(Cc2ccccc2)CC1)c1c(F)cccc1F`, the B-score is reported as 0.03.
`O=C(NCCC1CCCCN1S(=O)(=O)c1cccs1)C(=O)Nc1ccc(F)cc1F` (stereo unspecified) gave a B-score of -1.66.
`O=C(NC1C2CC3CC(C2)CC1C3)c1ccc(N2CCNCC2)c([N+](=O)[O-])c1` (stereo unspecified) gave a B-score of 0.7.
With `COc1ccccc1CN(C)C(=O)c1cc2ccccc2o1` the B-score was -0.72.
`C=CCNC(=O)C1CC2c3ccccc3C1c1ccccc12` (stereo unspecified) gave a B-score of -2.23.
`CCOc1ccccc1OCC(=O)Nc1ccccc1C(=O)NC1CC1` was tested, and the B-score was -2.1.
`O=C(/C=C/c1ccc(Cl)c([N+](=O)[O-])c1)c1cccnc1` showed a B-score of -0.86.
Compound `O=C1CSC(c2ccccc2)N1c1nc(-c2ccc(Cl)cc2Cl)cs1` (stereo unspecified) has a B-score of 0.4.
With `COc1ccc(OCC(O)CNCCNc2nccc(C(F)(F)F)n2)cc1` (stereo unspecified) the B-score was -1.42.
In the case of `O=[N+]([O-])c1ncc(Br)cc1Nc1ccccc1`, the B-score is reported as 0.16.
For `CCN(CC)CCOC(=O)c1ccc(NC(=O)CNC(=O)c2ccccc2)cc1`, the B-score was 0.63.
`N#Cc1cccc(Nc2c3c(nc4ccccc24)CCCC3)c1` was tested, and the B-score was -0.49.
Compound `COc1ccnc2c1c(=O)n(Cc1cccc(F)c1)c(=O)n2C` has a B-score of 0.78.
Work on `CC(OC(=O)C1CC(=O)N(Cc2ccccc2)C1)C(=O)Nc1ccccc1[N+](=O)[O-]` (stereo unspecified) yielded a B-score of -1.36.
For `COc1ccc(NC(=O)/C(Cl)=C(/Cl)S(=O)Cc2ccc(C)cc2)cn1` (stereo unspecified), the B-score was -5.16 (active).
For `CCN(CC(=O)Nc1cccc(S(=O)(=O)N2CCCCC2)c1)Cc1ccccc1`, the B-score was -0.91.
Work on `C=CCn1c(=O)c2ccccc2n2c(SCC(=O)N3CCCc4ccccc43)nnc12` yielded a B-score of 0.08.
With `C=C(C)Cn1c(C)cc(C)c(S(=O)(=O)c2ccccc2C)c1=O` the B-score was -4.55 (active).
In the case of `CCN1C(=O)[C@@H]2[C@@H](c3ccc(-c4ccccc4)cc3)N3CCCC[C@@]3(C(=O)OC)[C@@H]2C1=O`, the B-score is reported as 2.48.
Compound `Cc1cc(C)cc(NC(=O)CSc2ccccc2)c1` has a B-score of 0.12.
In the case of `CCOC(=O)N1CCN(C(=O)COc2ccc3oc4c(c3c2)CCCC4)CC1`, the B-score is reported as 0.58.
`COc1cc2ccccc2cc1C(=O)Nc1ccncc1` showed a B-score of -0.09.
`CCN1C(=O)[C@@H]2[C@@H](c3ccc(-c4cccc(Cl)c4)cc3)N3CCC[C@@]3(C(=O)OC)[C@@H]2C1=O` showed a B-score of 0.
`C=CCNC(=O)COc1coc(CN2CCN(Cc3ccccc3)CC2)cc1=O` was tested, and the B-score was 0.45.
For `Cc1[nH][nH]c(=O)c1C(c1ccc(-c2ccc(Cl)cc2)o1)c1c(C)[nH][nH]c1=O`, the B-score was -9.44 (active).
With `Cc1ccc(NC(=S)N(CCCN2CCCC2)Cc2cccn2Cc2ccc(Cl)cc2)cc1` the B-score was -8.85 (active).
With `CCOc1ccccc1NS(=O)(=O)c1cc2c3c(c1)C(C)C(=O)N3CCC2` (stereo unspecified) the B-score was -0.71.
Work on `CCCCN1C(N)=NC[C@@H]1Cc1ccccc1` yielded a B-score of 1.05.
`c1ccc(Cc2ccc(OCCn3ccnc3)cc2)cc1` gave a B-score of -1.84.
In the case of `C=CCNC(=S)/N=c1/ccccn1Cc1ccccc1`, the B-score is reported as -6.6 (active).
`Cc1ncc(CO)c(/C=N/NC(=O)c2cccc(S(=O)(=O)N3CCCC3)c2)c1O` gave a B-score of -1.2.
In the case of `O=C(COC(=O)Cc1c[nH]c2ccccc12)NCCc1ccccc1`, the B-score is reported as -1.86.
In the case of `CC1(C)NC(=O)N(CCCCSc2ccc(Cl)cc2)C1=O`, the B-score is reported as -6.38 (active).
In the case of `CN(/N=C/c1ccccc1)C(=S)c1ccccc1`, the B-score is reported as 1.83.
In the case of `CCC(=O)OCc1c(C(F)(F)F)nn(C)c1Oc1cccc(C(F)(F)F)c1`, the B-score is reported as -6.22 (active).
`CC(C)(C)n1nc(Cc2cccc3ccccc23)c(C#N)c1N` was tested, and the B-score was 0.39.
`COc1ccc2c(c1)C=CC1(O2)N(CCO)c2ccccc2C1(C)C` (stereo unspecified) was tested, and the B-score was -6.82 (active).
`CC(C)(C)Oc1ccccc1Nc1nc(NCCO)nc(N2CCCC2)n1` gave a B-score of 0.89.
For `CC(=O)C12CC(C)=C(C)CC1CC1C3CCC4=CC(=O)CCC4(C)C3CCC12C` (stereo unspecified), the B-score was 0.6.
For `Cc1noc(C)c1CSCC(=O)Nc1ccc(Br)cc1Cl`, the B-score was 0.74.
`COc1cc(C(=O)OCC(=O)N(CC(C)C)C2CCS(=O)(=O)C2)ccc1OCC(C)C` (stereo unspecified) gave a B-score of 1.65.
In the case of `COc1ccc(F)cc1S(=O)(=O)NCC(c1ccc2c(c1)OCO2)N1CCN(C)CC1` (stereo unspecified), the B-score is reported as -0.39.
`CCOC(=O)CN1C(=O)C(=O)c2cc(C)ccc21` showed a B-score of -1.78.
Work on `COc1ccc(NC(=O)CCC(=O)N2CCN(S(=O)(=O)c3ccc(C)cc3)CC2)c(OC)c1` yielded a B-score of -0.19.
With `CCCOc1ccc(C(=O)C(CCC(CNCC)C(=O)c2ccc(OCCC)cc2)CNCC)cc1` (stereo unspecified) the B-score was -6.16 (active).
`CCN(CC)CCn1cnc2c1c(=O)[nH]c(=O)n2Cc1ccccc1` was tested, and the B-score was 0.13.
`N#CCCN(C(=O)COC(=O)C1CCN(c2ccc(C(F)(F)F)cn2)CC1)c1ccc(F)cc1` was tested, and the B-score was 0.96.
With `O=C1Nc2cc(C(=O)N3CCC(N4CCCCC4)CC3)ccc2S/C1=C\c1ccccc1` the B-score was -5.53 (active).
With `NC(=O)CSc1nnc(NC(=O)c2ccc3ccccc3c2)s1` the B-score was 1.23.
`Cc1ccn2c(=O)nc(SCC(=O)NCc3ccc(F)cc3)nc2c1` gave a B-score of -1.27.
In the case of `COc1ccc(NC(=S)NCC2CCN(c3ccc(OC)cc3)C2)cc1` (stereo unspecified), the B-score is reported as 1.12.
`CCOc1ccc(C(=O)Nc2cc(Cl)ccc2-n2cncn2)cc1OC` showed a B-score of -2.32.
`CCc1noc(C)c1C(=O)Oc1ccc(N(C)S(=O)(=O)c2ccc(C)c(C)c2)cc1` was tested, and the B-score was -0.66.
With `Cc1nc2c(c(C)nn2-c2ccccc2)c(C)c1C` the B-score was -0.74.
Compound `COCCCNC(=S)NC(=O)c1ccccc1` has a B-score of 0.
`Cc1nnc(SCC(=O)N2CCOCC2)[nH]c1=O` showed a B-score of -0.42.
